SMILES strings stand for the structures. Records with an inconclusive call do not appear. A call without a number means that no potency is given here. The source made the active and inactive calls. Calls follow the shape of the dose curve; as a rule, active = well fitted cell-killing curve with a large enough effect; inconclusive = small, poorly fitted or top-dose-only effect; inactive = flat fitted curve, though single readings scatter.

These results are taken from PubChem BioAssay (NCATS).
Potency is read from the fitted curve at half-maximal effect.

The assay is described as follows: Quantitative highthroughput screen to assess conditional lethalithy of NOMO1 cells grown in RPMI1640 with untreated serum (RPMI+s) (AID 1963876). Also: nearly all actives have a fitted effect of over 35% in size. As to conditions: NOMO1 AML cells in RPMI+serum, CellTiter-Glo viability, 48 h; series mostly up to 45.8 µM. An excerpt: Assay Provider: Jason Cantor Ph.D.
Department of Biochemistry
University of Wisconsin-Madison, Madison, WI, USA
Chemical screening studies have identified drug sensitivities across hundreds of cancer cell lines but most putative therapeutics fail to translate. Discovery and development of drug candidates in models that more accurately reflect nutrient levels in human blood is a major challenge. Here we performed high-throughput screens in conventional versus Human Plasma-Like Medium (HPLM) to identify compounds that were "missed" when screening using the artificial culture condition. Sets of conditional anticancer compounds spanned phases of clinical development and included non-oncology drugs were assessed. […] We also traced conditional phenotypes for several chemotherapeutics to availability of HPLM-specific metabolites and confirmed others for compounds whose reported targets are encoded by nonessential genes. Our findings establish generalizable strategies for exploiting conditional lethality in HPLM to reveal therapeutic candidates and mechanisms of action in cancer cells.
Described herein are the results of each viability screens against three cell lines: NOMO1 (an acute myeloid leukemia cell line); P12-Ichikawa (a T-cell acute lymphoblastic leukemia); and SEM (a B-cell ALL). Each assay was screened using 3 different cell culture media: homemade human plasma-Like medium with 10% dialyzed fetal bovine serum (HPLM+ds); RPMI1640 with 10% untreated FBS and 5mM glucose (RPMI+s); and RPMI1640 with 10% dialyzed fetal bovine serum and 5 mM glucose (RPMI+ds).
PROTOCOL TABLE (as described by Inglese J, Shamu CE and Guy RK. 2007)
SEQUENCE No. (e.g., 1, 2, 3, etc.); […] (e.g., Cells, Incubation, Reagent, etc.); VALUE and DESCRIPTION.
1; Cells; 5 uL; white, solid bottom 1536-well Greiner assay plate.
2; Compounds; 23 nL; Kalypsis pin tool (Wako USA) equipped with a 1536-well pin head to transfer to the assay plates.
3; Incubation; 48 hours; 37C incubation.
4; Reagent; 3 uL; CellTiter Glo (Promega).
5; Incubation; 5 min, room temperature
6; Detection; Luminescence, Viewlux PerkinElmer.
NOTES (numbers refer to Sequence numbers above)
1. Briefly, 5 ul of cell reagent was dispensed using a Multidrop Combi Dispenser. The NOMO1 and SEM cells were plated at 500 cells/well and the P12-Ichikawa line at 1000 cells/well.
2. After seeding the cells, 23 nL of MIPE 4.1 library compounds (in DMSO) were added to each plate using a Kalypsys 1536 Pintool dispenser. Bortezomib at final concentration of […] and DMSO were added to each plate as positive and negative controls respectively. For each screen, MIPE 4.1 compounds were added over an eleven-point concentration range […] in 3-fold dilutions.
3. Each plate was covered with a stainless steel gasketed lid to prevent evaporation and incubated for 48 hour at 37C, 95% relative humidity, and 5% CO2.
4-5. Three microliter CellTilter-GloTM luminescent substrate mix (Promega) reagent was added to the assay plate and incubated at room temperature for 5 min.
6. The luminescence signal was measured using a ViewLux (PerkinElmer) multiplate reader with a 2 second exposure time per plate. Data for each compound were normalized as percent viability such that measurements for DMSO and the empty well controls in each plate were defined as 100% and 0%, respectively.
In general terms: In ATP-based viability assays light output follows the ATP content of the culture.
`C=C1C[C@H]2[C@H]3CCC(=O)[C@@]3(C)CC[C@@H]2[C@@]2(C)C=CC(=O)C=C12`: the Potency result is “inactive”. As for `COc1ccc2c(c1)[C@]13CCCCC1C(C2)N(C)CC3` (stereo not given in full), the entry is “inactive”; as for `CN(C)[C@@H]1C(=O)C(C(N)=O)=C(O)[C@@]2(O)C(=O)C3=C(O)c4c(O)cccc4[C@@](C)(O)[C@H]3C[C@@H]12`, “inactive”. As to `CCCC[N+]1(C)[C@H]2CC(OC(=O)[C@H](CO)c3ccccc3)C[C@H]1[C@H]1O[C@H]12` (stereo not given in full), the Potency was 18700 nM (active).

For `C[C@@]12OC(=O)[C@]1([C@@H](O)[C@@H]1C=CCCC1)NC(=O)[C@H]2CCCl`, the Potency is 235 nM (active). The same measure for `O=c1[nH]c2ccccc2n1CCCN1CCC(n2c(=O)[nH]c3cc(Cl)ccc32)CC1`: “inactive”. The same measure for `CCOC(=O)c1c(C(C#N)=CN)c2ccc(Cl)c(Cl)c2n1C`: “inactive”; for `Cc1[nH]nc2ccc(-c3cncc(OC[C@@H](N)Cc4c[nH]c5ccccc45)c3)cc12`: 1180 nM (active). The same measure for `CC=C(C)C(=O)O[C@H]1C(C)=C2[C@@H]3OC(=O)[C@@](C)(O)[C@@]3(O)[C@@H](OC(=O)CCC)C[C@](C)(OC(C)=O)[C@@H]2[C@@H]1OC(=O)CCCCCCC`: 93.5 nM (active); for `CC(=O)N(C)c1cccc(-c2ccnc3c(C(=O)c4cccs4)cnn23)c1`: “inactive”; for `NCC1(CC(=O)O)CCCCC1`: “inactive”. For `O=c1[nH]c2ccccc2n1C1CCN(Cc2ccc(-c3[nH]c4cc5ncnc5cc4nc3-c3ccccc3)cc2)CC1`, the Potency result is “inactive”. As for `Cc1cc(SCc2sc(-c3ccc(C(F)(F)F)c(F)c3)nc2C)ccc1OCC(=O)O`, the entry is “inactive”; as for `Cc1c(C(=O)Nc2cccc(C(F)(F)F)c2)cc(-c2ccccc2)n1CCCN1CCOCC1`, “inactive”. As for `CCC1(c2ccc(N)cc2)CCC(=O)NC1=O` (stereo not given), the entry is “inactive”; as for `C[C@](O)(COc1ccc(C#N)cc1)C(=O)Nc1ccc(C#N)c(C(F)(F)F)c1`, “inactive”. For the compound `Cc1ncc(OC[C@@]2(c3cccc(F)c3)C[C@H]2C(=O)Nc2ccc(F)cn2)c(C)n1`, the Potency result was “inactive”. In the case of `CC(C)(C)[C@]1(O)C[C@@H]2OC(=O)C[C@@]23C(=O)O[C@@H]2OC(=O)[C@H](O)C213` (stereo not given in full), the Potency entry is “inactive”.

As for `CC(O)=C(C#N)C(=O)Nc1cc(Br)ccc1Br`, the Potency result was “inactive”. As for `c1ccc(CCCN2CCN(CCOC(c3ccccc3)c3ccccc3)CC2)cc1`, the entry is “inactive”. The same measure for `C[C@]12CCC(=O)C=C1CC[C@@H]1[C@H]3CC[C@](C)(O)[C@@]3(C)CC[C@@H]12`: “inactive”. The same measure for `C[C@@H]1CC[C@H]2[C@@H](C)C(=O)O[C@@H]3O[C@@]4(C)CC[C@H]1[C@]32OO4`: “inactive”. Take `Cc1ccccc1-n1c(Cn2ncc3c(N)ncnc32)nc2cccc(C)c2c1=O`: the Potency is 372 nM (active).

As for `COc1ccc2c(c1OC)CN1CCc3cc4c(cc3C1C2)OCO4` (stereo not given), the Potency was 1480 nM (active). For `C#CCN(C)[C@H](C)Cc1ccccc1`, the Potency entry is “inactive”.

Regarding `O=C(Nc1ccncc1)C(=O)c1cn(Cc2ccc(Cl)cc2)c2ccccc12`, the Potency is 132 nM (active). As for `C=C[C@@H]1CN2CCC1C[C@@H]2[C@@H](O)c1ccnc2ccccc12` (stereo not given in full), the entry is “inactive”; as for `Cc1sc2c(c1C)C(c1ccc(Cl)cc1)=N[C@@H](CC(=O)OC(C)(C)C)c1nnc(C)n1-2`, 526 nM (active). As for `c1cc2c(cc1[C@H]1OC[C@H]3[C@H]1CO[C@H]3c1ccc3c(c1)OCO3)OCO2`, the entry is “inactive”. With `CCOC(=O)c1cncn1[C@H](C)c1ccccc1`, the Potency result is “inactive”.

As to `COC1=C[C@@H]2[C@@H]3Cc4ccc(OC)c(O)c4[C@]2(CCN3C)CC1=O`, the Potency result was “inactive”.

As for `CC(NC(C)(C)C)C(=O)c1cccc(Cl)c1` (stereo not given), the Potency entry is “inactive”. With `CSCC[C@@H](NC(=O)[C@@H](Cc1ccccc1)NC(=O)CNC(=O)CNC(=O)[C@@H](N)Cc1ccc(O)cc1)C(=O)O`, the Potency entry was “inactive”.

On to `O=C(O)CNC(=O)c1c(O)c2ccccc2n(Cc2ccccc2)c1=O`, for which the Potency entry is “inactive”. The same measure for `CNCC(O)c1ccc(O)cc1` (stereo not given): “inactive”; for `CCNC(=O)CC1N=C(c2ccc(Cl)cc2)c2cc(OC)ccc2-n2c(C)nnc21` (stereo not given): “inactive”; for `Cc1c(N)nc([C@H](CC(N)=O)NC[C@@H](N)C(N)=O)nc1C(=O)N[C@H](C(=O)N[C@@H](C)[C@H](O)[C@@H](C)C(=O)N[C@@H](C(=O)NCCc1nc(-c2nc(C(=O)NCCC[S+](C)C)cs2)cs1)[C@@H](C)O)C(O[C@H]1O[C@H](CO)[C@H](O)[C@@H](O)[C@@H]1O[C@H]1O[C@H](CO)[C@@H](O)[C@H](OC(N)=O)[C@H]1O)c1cnc[nH]1` (stereo not given in full): 1180 nM (active). Take `COc1cccc2c1[C@]13CCN(CC4CC4)[C@H](C2)[C@]1(OC)CCC(=O)C3`: the Potency result was “inactive”.

On to `O=C(O)c1nn(Cc2ccc(Cl)cc2Cl)c2ccccc12`, for which the Potency entry is “inactive”. As for `O=C(N[C@H]1CN2CCC1CC2)c1ccc(Cl)cc1`, the entry is “inactive”.
